Records with an inconclusive call do not appear. Activity calls are given as the source filed them. Rule for the calls, unless noted: active = hit-call score of the fitted dose curve at least 0.9, where 1 is the maximum; inactive = score below 0.9.
Tests used:
[1] = biological target: Oxysterols receptor LXR-beta (Homo sapiens) (UniProt P55055); assay: ATG_LXRb_TRANS: Attagene TRANS-FACTORIAL HepG2 Assay for human Liver X Receptor beta (LXRb) (AID 2282981; active = hit-call score of the fitted dose curve at least 0.9, where 1 is the maximum); conditions: HepG2 Attagene TRANS GAL4-LXRb reporter, mRNA
Sequence of Oxysterols receptor LXR-beta (Homo sapiens) (P55055 whole entry, looked up, the tested form may be a part): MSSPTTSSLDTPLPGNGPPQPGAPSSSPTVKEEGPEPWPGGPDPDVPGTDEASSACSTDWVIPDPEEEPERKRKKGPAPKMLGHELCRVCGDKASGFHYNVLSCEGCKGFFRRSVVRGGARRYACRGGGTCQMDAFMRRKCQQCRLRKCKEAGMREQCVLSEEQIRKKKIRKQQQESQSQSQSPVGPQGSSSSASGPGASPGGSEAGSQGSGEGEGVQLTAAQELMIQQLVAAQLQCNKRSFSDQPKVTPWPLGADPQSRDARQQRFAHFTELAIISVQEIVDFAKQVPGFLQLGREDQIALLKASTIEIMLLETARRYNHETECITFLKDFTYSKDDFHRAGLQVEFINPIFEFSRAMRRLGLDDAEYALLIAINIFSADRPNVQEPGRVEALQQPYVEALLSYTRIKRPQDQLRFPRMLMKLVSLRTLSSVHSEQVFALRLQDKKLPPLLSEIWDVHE
Procedure, shortened: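 Liver-derived HepG2 cells transfected with Gal4-responsive reporters were dosed for 24 h. Activation was scored as rise in reporter mRNA, by RT-PCR and capillary electrophoresis, above DMSO baseline.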

[2] = biological target: Hepatocyte nuclear factor 4-alpha (Homo sapiens) (UniProt P41235); assay: ATG_HNF4a_TRANS: Attagene TRANS-FACTORIAL HepG2 Assay for human Hepatocyte Nuclear Factor 4 alpha (HNF4a) (AID 2282982; active = hit-call score of the fitted dose curve at least 0.9, where 1 is the maximum); conditions: HepG2 HNF4a transactivation reporter, mRNA readout
Sequence of Hepatocyte nuclear factor 4-alpha (Homo sapiens) (P41235 whole entry, looked up, the tested form may be a part): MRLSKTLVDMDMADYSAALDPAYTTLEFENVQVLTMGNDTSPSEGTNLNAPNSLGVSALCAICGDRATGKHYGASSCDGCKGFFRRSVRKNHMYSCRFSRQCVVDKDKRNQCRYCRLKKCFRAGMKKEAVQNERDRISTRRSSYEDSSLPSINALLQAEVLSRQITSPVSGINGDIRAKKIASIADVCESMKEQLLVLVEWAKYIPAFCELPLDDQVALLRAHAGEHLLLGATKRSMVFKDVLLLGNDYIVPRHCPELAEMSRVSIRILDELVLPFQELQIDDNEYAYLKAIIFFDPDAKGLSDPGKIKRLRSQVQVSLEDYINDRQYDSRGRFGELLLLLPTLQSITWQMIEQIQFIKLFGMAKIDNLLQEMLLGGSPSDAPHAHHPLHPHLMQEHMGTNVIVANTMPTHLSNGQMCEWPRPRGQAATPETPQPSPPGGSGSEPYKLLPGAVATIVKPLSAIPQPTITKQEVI
Procedure, shortened: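 Using HepG2 liver cells transfected with GAL4-UAS reporter units, chemical-induced mRNA increases were assessed after 24 hours. Fluorescent RT-PCR fragments were separated by capillary electrophoresis and compared with DMSO negative controls.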

[3] = ATG_M_06_TRANS: Attagene TRANS-FACTORIAL HepG2 Assay for M06 Transcription Factor (Internal Marker) (AID 2282983; active = hit-call score of the fitted dose curve at least 0.9, where 1 is the maximum); conditions: HepG2 Attagene TRANS M06 internal marker reporter
Procedure, shortened: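 Read-out: fluorescent reporter cDNA fragments resolved by capillary electrophoresis after RT-PCR and HpaI cut. Source cells were HepG2 carrying transfected multi-reporter GAL4 constructs, dosed 24 h. Increase over DMSO control analysed.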

[4] = ATG_M_32_TRANS: Attagene TRANS-FACTORIAL HepG2 Assay for M32 Transcription Factor (Internal Marker) (AID 2282984; active = hit-call score of the fitted dose curve at least 0.9, where 1 is the maximum;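 note: transcript level of a background control reporter unit measured by RT-PCR and capillary electrophoresis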); conditions: HepG2 Attagene TRANS M32 internal marker reporter
Procedure, shortened: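 Fluorescence-detected mRNA induction, HepG2 liver cells, 24 h after dosing. Multiple GAL4-UAS reporter units introduced by transient transfection; background-control endpoint analysed for gain of signal against DMSO.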

[5] = biological target: Transcriptional activator Myb (Homo sapiens) (UniProt P10242); assay: ATG_Myb_CIS: Attagene CIS-FACTORIAL HepG2 Assay for human Myeloblastosis (Myb) Proto-Oncogene Transcription Factor (AID 2282986); conditions: HepG2 Attagene CIS-FACTORIAL Myb reporter transcription; actives raise or lower the signal
Sequence of Transcriptional activator Myb (Homo sapiens) (P10242 whole entry, looked up): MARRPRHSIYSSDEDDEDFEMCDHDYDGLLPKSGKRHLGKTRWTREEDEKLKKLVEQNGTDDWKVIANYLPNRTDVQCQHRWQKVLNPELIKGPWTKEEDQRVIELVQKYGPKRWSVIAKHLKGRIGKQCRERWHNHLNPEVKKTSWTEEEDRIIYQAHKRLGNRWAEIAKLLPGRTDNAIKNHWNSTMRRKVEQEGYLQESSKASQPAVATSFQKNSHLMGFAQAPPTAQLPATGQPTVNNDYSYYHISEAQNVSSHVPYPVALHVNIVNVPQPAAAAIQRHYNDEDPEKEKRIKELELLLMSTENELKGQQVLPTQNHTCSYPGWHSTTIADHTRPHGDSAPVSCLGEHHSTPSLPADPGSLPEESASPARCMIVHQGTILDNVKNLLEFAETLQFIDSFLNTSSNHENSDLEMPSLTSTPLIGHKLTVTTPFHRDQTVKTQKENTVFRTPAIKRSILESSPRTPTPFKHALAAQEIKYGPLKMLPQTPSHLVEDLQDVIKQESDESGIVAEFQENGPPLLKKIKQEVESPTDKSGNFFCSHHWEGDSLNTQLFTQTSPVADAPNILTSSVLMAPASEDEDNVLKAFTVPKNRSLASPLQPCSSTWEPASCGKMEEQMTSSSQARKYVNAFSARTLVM
Procedure, shortened: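 Multiplexed cis-reporter system in HepG2: transient transfection, 24 h treatment, mRNA readout by RT-PCR and capillary electrophoresis. Both increases and decreases are scored versus DMSO negative control.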

[6] = biological target: Nuclear respiratory factor 1 (Homo sapiens) (UniProt Q16656); assay: ATG_NRF1_CIS: Attagene CIS-FACTORIAL HepG2 Assay for human Nuclear Respiratory Factor 1 (NRF1) Orphan Gene (AID 2282987); conditions: HepG2 NRF1 cis-element reporter, Attagene multiplex; actives raise or lower the signal
Sequence of Nuclear respiratory factor 1 (Homo sapiens) (Q16656 whole entry, looked up): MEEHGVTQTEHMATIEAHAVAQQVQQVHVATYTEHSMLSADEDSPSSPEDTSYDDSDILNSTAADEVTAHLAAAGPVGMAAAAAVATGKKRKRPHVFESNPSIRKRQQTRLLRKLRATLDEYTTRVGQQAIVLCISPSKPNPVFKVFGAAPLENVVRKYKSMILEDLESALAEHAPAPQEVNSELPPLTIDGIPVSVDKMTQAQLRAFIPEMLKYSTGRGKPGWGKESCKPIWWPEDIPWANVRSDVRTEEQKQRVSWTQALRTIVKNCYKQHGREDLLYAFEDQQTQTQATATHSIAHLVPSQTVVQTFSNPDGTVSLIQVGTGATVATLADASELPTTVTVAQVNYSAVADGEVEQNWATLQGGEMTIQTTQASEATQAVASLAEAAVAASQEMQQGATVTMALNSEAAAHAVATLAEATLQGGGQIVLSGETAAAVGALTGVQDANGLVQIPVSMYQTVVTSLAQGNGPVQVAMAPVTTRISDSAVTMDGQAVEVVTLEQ
Procedure, shortened: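 Endogenous factor activity was captured via cis-element-driven reporter transcripts in HepG2 cells. Following 24 h chemical treatment, transcripts were quantified by RT-PCR and capillary electrophoresis.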

[7] = biological target: Myc proto-oncogene protein (Homo sapiens) (UniProt P01106); assay: ATG_Myc_CIS: Attagene CIS-FACTORIAL HepG2 Assay for human Myelocytomatosis (Myc) Proto-Oncogene Transcription Factor (AID 2282990); conditions: HepG2, Attagene cis-reporter transcription factor activity; actives raise or lower the signal
Sequence of Myc proto-oncogene protein (Homo sapiens) (P01106 whole entry, looked up): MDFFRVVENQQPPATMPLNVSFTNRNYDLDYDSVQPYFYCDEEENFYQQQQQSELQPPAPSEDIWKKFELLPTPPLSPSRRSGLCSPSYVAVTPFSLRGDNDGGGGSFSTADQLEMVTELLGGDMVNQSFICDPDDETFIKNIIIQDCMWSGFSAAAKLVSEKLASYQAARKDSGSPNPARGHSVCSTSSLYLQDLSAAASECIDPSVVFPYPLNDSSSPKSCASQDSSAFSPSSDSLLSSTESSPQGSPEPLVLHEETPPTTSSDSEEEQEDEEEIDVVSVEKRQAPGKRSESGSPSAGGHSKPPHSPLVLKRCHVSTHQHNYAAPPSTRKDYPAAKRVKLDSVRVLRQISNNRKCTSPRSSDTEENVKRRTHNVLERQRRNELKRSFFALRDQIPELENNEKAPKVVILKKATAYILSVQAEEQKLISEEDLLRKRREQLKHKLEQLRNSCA
Procedure, shortened: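 Multiplexed cis-reporter transcription in HepG2 cells after 24 h chemical treatment. Reporter mRNA measured by RT-PCR and capillary electrophoresis fluorescence; activity fitted bidirectionally against DMSO control.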

[8] = ATG_NF_kB_CIS: Attagene CIS-FACTORIAL HepG2 Assay for human Nuclear Factor Kappa B (NF-kB) (AID 2282991); conditions: HepG2 Attagene cis-factorial NF-kB reporter mRNA; actives raise or lower the signal
Procedure, shortened: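 After 24 h compound incubation, transfected HepG2 cells yield total RNA; reporter cDNA is PCR-amplified, end-labelled with 6-FAM, HpaI-digested and analysed on a genetic analyser. Endogenous factor activity, DMSO-referenced bidirectional fit.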

[9] = ATG_NRF2_ARE_CIS: Attagene CIS-FACTORIAL HepG2 Assay for human Nuclear Factor Erythroid 2 Related Factor 2 (NFR2) response to Antioxidant Response Elements (ARE) (AID 2282992); conditions: HepG2 Attagene ARE/NRF2 reporter, transcription factor activity; actives raise or lower the signal
Procedure, shortened: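 Endogenous transcription factor activity in human liver HepG2 cells is tracked via a cis-element-driven reporter within a multiplexed set. mRNA induction is read by RT-PCR and capillary electrophoresis after 24 h, with DMSO as baseline.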

[10] = ATG_Oct_MLP_CIS: Attagene CIS-FACTORIAL HepG2 Assay for human Octamer-Binding Transcription Factor (Oct) (AID 2282993); conditions: HepG2 Attagene cis-factorial Oct reporter, mRNA; actives raise or lower the signal
Procedure, shortened: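 Read-out: reporter mRNA via RT-PCR plus capillary electrophoresis of 6-FAM-labelled fragments. Transiently transfected HepG2, 24 h exposure, endogenous TF activity on cis elements. Gain or loss of signal fitted relative to DMSO.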

[11] = BSK_3C_TissueFactor: BioMAP Diversity Plus: 3C Assay for Tissue Factor Biomarker Activity (AID 2282997); conditions: BioMAP 3C HUVEC, tissue factor biomarker readout; actives raise or lower the signal
Procedure, shortened: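 HUVEC, 3C system, 24 h post-dose; Tissue Factor by ELISA; bidirectional fit vs DMSO baseline.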

[12] = BSK_3C_uPAR: BioMAP Diversity Plus: 3C Assay for Urokinase-type plasminogen activator receptor (uPAR) Biomarker Activity (AID 2282998); conditions: BioMAP 3C HUVEC, uPAR biomarker ELISA; actives raise or lower the signal
Procedure, shortened: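 HUVEC primary cells; 24 h post-dose; uPAR by ELISA; gain or loss of signal fitted bidirectionally vs DMSO baseline.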

[13] = biological target: Nuclear receptor subfamily 4 group A member 2 (Homo sapiens) (UniProt P43354); assay: ATG_NURR1_TRANS: Attagene TRANS-FACTORIAL HepG2 Assay for human Nuclear Receptor Related Protein 1 (NURR1) (AID 2282985; active = hit-call score of the fitted dose curve at least 0.9, where 1 is the maximum); conditions: HepG2 Attagene TRANS reporter, mRNA readout
Sequence of Nuclear receptor subfamily 4 group A member 2 (Homo sapiens) (P43354 whole entry, looked up, the tested form may be a part): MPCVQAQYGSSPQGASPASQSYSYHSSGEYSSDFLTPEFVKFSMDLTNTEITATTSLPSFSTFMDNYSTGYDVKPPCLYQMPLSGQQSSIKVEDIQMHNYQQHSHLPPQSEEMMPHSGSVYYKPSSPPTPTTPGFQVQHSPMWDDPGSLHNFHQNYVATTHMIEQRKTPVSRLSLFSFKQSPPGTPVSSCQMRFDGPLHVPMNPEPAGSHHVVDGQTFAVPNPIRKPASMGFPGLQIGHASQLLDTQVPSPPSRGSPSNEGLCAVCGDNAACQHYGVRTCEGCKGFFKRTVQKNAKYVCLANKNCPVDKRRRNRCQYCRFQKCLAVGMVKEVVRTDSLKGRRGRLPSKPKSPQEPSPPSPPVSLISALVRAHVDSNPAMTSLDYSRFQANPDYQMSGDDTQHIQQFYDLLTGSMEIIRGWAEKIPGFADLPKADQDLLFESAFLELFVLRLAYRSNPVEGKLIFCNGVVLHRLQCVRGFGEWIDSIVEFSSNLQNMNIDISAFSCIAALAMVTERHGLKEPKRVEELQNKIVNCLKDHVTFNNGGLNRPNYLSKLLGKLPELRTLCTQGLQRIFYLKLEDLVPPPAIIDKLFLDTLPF
Procedure, shortened: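 Chimeric NR-Gal4 proteins were expressed in human HepG2 cells bearing GAL4-UAS reporter units, and induced reporter mRNA was quantified 24 h post-dosing by RT-PCR and capillary electrophoresis.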

[14] = ATG_NFI_CIS: Attagene CIS-FACTORIAL HepG2 Assay for human Nuclear Factor I (NFI) (AID 2282989); conditions: HepG2 cis-regulatory reporter, NFI response element transcription; actives raise or lower the signal
Procedure, shortened: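 Read-out: reporter mRNA via RT-PCR plus capillary electrophoresis with fluorescence detection. Transiently transfected HepG2 (endogenous TF activity on cis promoters), 24 h compound exposure; gain or loss of signal fitted against DMSO.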

[15] = biological target: Cellular tumor antigen p53 (Homo sapiens) (UniProt P04637); assay: ATG_p53_CIS: Attagene CIS-FACTORIAL HepG2 Assay for human p53 Transcription Factor (AID 2282994); conditions: HepG2 p53 cis-element reporter, Attagene mRNA; actives raise or lower the signal
Sequence of Cellular tumor antigen p53 (Homo sapiens) (P04637 whole entry, looked up, the tested form may be a part): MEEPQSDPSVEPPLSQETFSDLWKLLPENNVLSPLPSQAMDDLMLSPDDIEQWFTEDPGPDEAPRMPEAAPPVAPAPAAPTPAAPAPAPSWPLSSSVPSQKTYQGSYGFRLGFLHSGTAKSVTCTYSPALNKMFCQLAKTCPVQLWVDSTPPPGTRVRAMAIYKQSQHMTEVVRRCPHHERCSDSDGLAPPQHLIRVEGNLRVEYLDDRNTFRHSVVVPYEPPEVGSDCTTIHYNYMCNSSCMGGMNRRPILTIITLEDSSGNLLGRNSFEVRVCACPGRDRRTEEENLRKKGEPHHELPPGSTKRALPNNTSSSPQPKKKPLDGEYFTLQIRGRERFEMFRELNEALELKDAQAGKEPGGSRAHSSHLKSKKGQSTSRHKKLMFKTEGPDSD
Procedure, shortened: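 Steps: transfect HepG2 with multiplexed cis reporter constructs; dose chemicals 24 h; extract RNA, reverse-transcribe, PCR-amplify reporter sequences; FAM-label, HpaI-digest, resolve fragments by CE. Activity fitted both directions relative to DMSO.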

[16] = biological target: Oxysterols receptor LXR-alpha (Homo sapiens) (UniProt Q13133); assay: ATG_LXRa_TRANS: Attagene TRANS-FACTORIAL HepG2 Assay for human Liver X Receptor alpha (LXRa) (AID 2282980; active = hit-call score of the fitted dose curve at least 0.9, where 1 is the maximum); conditions: HepG2 Attagene TRANS reporter, LXRa transactivation
Sequence of Oxysterols receptor LXR-alpha (Homo sapiens) (Q13133 whole entry, looked up, the tested form may be a part): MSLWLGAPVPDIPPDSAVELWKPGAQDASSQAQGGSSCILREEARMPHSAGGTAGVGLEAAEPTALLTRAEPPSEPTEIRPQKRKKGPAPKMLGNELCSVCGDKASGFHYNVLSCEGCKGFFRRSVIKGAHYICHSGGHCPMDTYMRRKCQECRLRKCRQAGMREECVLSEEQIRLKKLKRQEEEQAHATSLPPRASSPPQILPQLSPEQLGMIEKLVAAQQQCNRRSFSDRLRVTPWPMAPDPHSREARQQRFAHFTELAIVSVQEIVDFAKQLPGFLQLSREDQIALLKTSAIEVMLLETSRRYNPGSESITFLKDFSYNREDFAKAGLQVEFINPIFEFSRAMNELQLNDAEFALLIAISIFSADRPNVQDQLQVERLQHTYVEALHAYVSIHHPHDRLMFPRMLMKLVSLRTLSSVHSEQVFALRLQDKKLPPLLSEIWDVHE
Procedure, shortened: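 Read-out: reporter transcript levels by RT-PCR plus capillary electrophoresis, fluorescence intensity. Transiently transfected HepG2, exogenous NR-GAL4 chimera, GAL4-UAS reporters; 24 h compound exposure. Activity = increase over DMSO negative control.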

For `NC(=S)Nc1ccccc1`, the outcome [1] was “inactive”, the outcome [2] was “inactive” and the outcome [3] was “inactive”. For the same compound, the outcome [4] was “inactive”, the outcome [5] was “inactive” and the outcome [6] was “inactive”. For the same compound, the outcome [7] was “inactive”, the outcome [8] was “inactive” and the outcome [9] was “inactive”. For the same compound, the outcome [10] was “inactive”, the outcome [11] was “inactive” and the outcome [12] was “inactive”.
In the case of `CCCCCCCCC(=O)NCc1ccc(O)c(OC)c1`, the outcome [3] is reported as “inactive”, the outcome [4] is reported as “inactive” and the outcome [13] is reported as “inactive”. The outcome [5] was “inactive”, the outcome [6] was “inactive” and the AC50 [14] was 151 µM (active). For the same compound, the outcome [7] was “inactive”, the outcome [8] was “inactive” and the AC50 [9] was 38.3 µM (active). The outcome [10] was “inactive”, the outcome [11] was “inactive” and the outcome [12] was “inactive”.
With `O=Cc1cccc(Oc2ccccc2)c1` the outcome [2] was “inactive”, the outcome [3] was “inactive” and the outcome [4] was “inactive”. The outcome [13] was “inactive”, the outcome [5] was “inactive” and the outcome [6] was “inactive”. The outcome [14] was “inactive”, the outcome [7] was “inactive” and the outcome [8] was “inactive”. For the same compound, the outcome [10] was “inactive”, the outcome [11] was “inactive” and the outcome [12] was “inactive”.
In the case of `OCC(O)CCl` (stereo not drawn), the outcome [1] is reported as “inactive”, the outcome [3] is reported as “inactive” and the outcome [13] is reported as “inactive”. For the same compound, the outcome [5] was “inactive”, the outcome [6] was “inactive” and the outcome [14] was “inactive”. For the same compound, the outcome [7] was “inactive”, the outcome [8] was “inactive” and the outcome [9] was “inactive”. For the same compound, the outcome [10] was “inactive” and the outcome [15] was “inactive”.
In the case of `CC(C#N)CCC#N` (stereo not drawn), the outcome [1] is reported as “inactive”, the outcome [3] is reported as “inactive” and the outcome [13] is reported as “inactive”. For the same compound, the outcome [5] was “inactive”, the outcome [6] was “inactive” and the outcome [14] was “inactive”. The outcome [7] was “inactive”, the outcome [8] was “inactive” and the outcome [9] was “inactive”. For the same compound, the outcome [10] was “inactive”.
In the case of `CCOP(=O)(CN(CCO)CCO)OCC`, the outcome [1] is reported as “inactive”, the outcome [3] is reported as “inactive” and the outcome [4] is reported as “inactive”. The outcome [13] was “inactive”, the outcome [5] was “inactive” and the outcome [6] was “inactive”. The outcome [14] was “inactive”, the outcome [7] was “inactive” and the outcome [8] was “inactive”. For the same compound, the outcome [9] was “inactive”, the outcome [10] was “inactive” and the outcome [15] was “inactive”.
For `CC(C)CCCCCCOC(=O)c1ccccc1C(=O)OCCCCCCC(C)C`, the outcome [16] was “inactive”, the outcome [2] was “inactive” and the outcome [5] was “inactive”. The outcome [14] was “inactive”, the outcome [7] was “inactive” and the outcome [8] was “inactive”. For the same compound, the outcome [9] was “inactive”, the outcome [10] was “inactive” and the outcome [15] was “inactive”. The outcome [11] was “inactive” and the outcome [12] was “inactive”.
With `N#CCCO` the outcome [16] was “inactive”, the outcome [1] was “inactive” and the outcome [5] was “inactive”. For the same compound, the outcome [14] was “inactive”, the outcome [7] was “inactive” and the outcome [8] was “inactive”. For the same compound, the outcome [9] was “inactive” and the outcome [10] was “inactive”.

— PubChem BioAssay (EPA / NIEHS)
